HP1b chromo inh – HTS for Inhibitors of HP1-beta Chromodomain Interactions with Methylated Histone Tails; AlphaScreen HP1-beta / biotin-H3K9me3 peptide binding; hit rate 0.56% among 390,000; Potency, µM (top dose mostly 114 µM), for the others: top-dose activity change, negative = inhibition, most hits filed as inhibitors; further: nearly all actives have a fitted effect of over 70% in size
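HP1-beta protein (50 nM final) preincubated 30 min at room temperature with biotinylated H3(1-18)K9me3 peptide (50 nM) in PBS pH 7.4, 0.01% Tween-20, then compound added for 30 min. AlphaScreen streptavidin donor/nickel chelate acceptor beads (10 ug/mL final), 30 min dark, luminescence read.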
JMJD2A Tudor inh – qHTS Assay for Inhibitors of JMJD2A-Tudor Domain. AlphaScreen JMJD2A-Tudor / H3K4me3 peptide binding. Potency, µM (highest dose often 114 µM), inactives show at the highest dose activity change, negative = inhibition, usual class: inhibitors. hit rate 4.4% among 390,000; further: on the % scale 0 is the no-effect control and ±100 the full control effect; nearly all actives have a fitted effect of over 50% in size
G9a inh – qHTS Assay for Inhibitors of Histone Lysine Methyltransferase G9a; Histone-lysine N-methyltransferase EHMT2 (Homo sapiens), Q96KQ7; G9a H3K9 monomethylation, AlphaScreen, 2 h; Potency, µM (top dose mostly 102 µM), without a hit: top-dose activity, negative = inhibition, hits mostly inhibitors; hit rate 8.8% among 350,000; AID 504332, 2011; further: on the % scale 0 is the no-effect control and ±100 the full control effect; nearly all actives have a fitted effect of over 75% in size
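Using a bead-based AlphaScreen, monomethylated H3K9 product from 2 h room-temperature reactions (G9a 20 nM, peptide 500 nM, SAM 20 uM) was detected with 0.5 ug/mL rabbit anti-H3K9me1 antibody.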
BAZ2B block – qHTS Assay for Inhibitors of BAZ2B | Bromodomain adjacent to zinc finger domain protein 2B (Homo sapiens), Q9UIF8 | AlphaScreen BAZ2B-H3K14Ac peptide displacement | Potency, µM (top dose mostly 114 µM), without a hit: at the highest dose activity change, negative = inhibition, hits mostly inhibitors | hit rate 4.4% among 360,000 | AID 504333, 2011; further: on the % scale 0 is the no-effect control and ±100 the full control effect; nearly all actives have a fitted effect of over 60% in size
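Compounds, titrated to a top concentration of 110 uM, were incubated 30 min at room temperature with preformed BAZ2B/acetyl-K14 H3 peptide complex (50 nM each). Proximity signal was measured by AlphaScreen after 20 min with beads.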
Sfp PPTase inh – qHTS Assay for Inhibitors of Bacillus subtilis Sfp phosphopantetheinyl transferase (PPTase); hit rate 3.5% among 310,000; Biochemical Sfp PPTase activity, qHTS; 4'-phosphopantetheinyl transferase ffp (Bacillus subtilis), Q9F4F7; AID 1490, 2009; Potency, µM, inactives show largest response in the series, negative = inhibition, hits mostly inhibitors;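 further: the enzyme is Sfp with the accession as filed and its product quenches rhodamine fluorescence; 0% = enzyme reaction without inhibitor and -100% = no enzyme wells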
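Step 1, compound plus 15 nM Sfp-PPTase, 15 min, room temperature. Step 2, add rhodamine-CoA (5 uM) and BHQ-2-YbbR (12.5 uM). Step 3, read 525/598 nm fluorescence at 0 and 30 min.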
Starred values were filed as active, the others as inactive; ? = inconclusive; · = no result given; [ ] = remark or other dose. A selection: hits, their analogues and other compounds. The true share with any hit is near 12%. The call rests on the fitted dose curve; in most records, active means well fitted curve in the direction sought with a large enough effect; inconclusive means small, poorly fitted or top-dose-only effect, or another doubt; inactive means no such curve, though single readings can be large; an effect the other way counts as inactive or inconclusive. Potency means the concentration at half of the fitted maximal effect.

SMILES	HP1b chromo inh	JMJD2A Tudor inh	G9a inh	BAZ2B block	Sfp PPTase inh
CCn1c(CCNC(=O)c2ccc(Cl)cc2Cl)n[nH]c1=S	41.4%	7.08µM*	39.8µM*	9.1%	3.9%
Cc1cc(C)c(NC(=S)NC(=O)c2c(Cl)c(C)nn2C)c([N+](=O)[O-])c1	-6.7%	?	23.9%[59 µM]	-29.9%	-15.2%
Cn1c2ccc(F)cc2c2nnc(SCCN3CCOCC3)nc21	51.6%	0.4%	50.1µM*	-1.2%	?
CN(C)/C=C1\C(=O)NN=C1c1ccccc1	33.9%	-3.3%	50.1µM*	-26.9%	-0.5%
COc1ccc(-c2noc(COc3ccc4c(c3)OCO4)n2)cc1OC	12.8%	-12.3%	-8.9%[59 µM]	-9.2%	8.0%
NC(=S)N1OC[C@@H]2COc3ccc4ccccc4c3[C@@H]21	-17.9%	-27.5%	31.5%	-14.0%	11.3%
CCCCCCCC1(C)NC(=O)NC1=O (stereo not given)	11.2%	-9.7%	·	2.6%	8.0%
O=C(NCCS(=O)(=O)N1CCN(c2ccc(F)cc2)CC1)c1cc(=O)c2ccccc2o1	24.4%[57 µM]	1.6%	8.9%[59 µM]	2.3%	·
Cc1ccc(CN2CCSc3ccc(C(=O)NCc4ccco4)cc32)cc1	-9.1%	-31.9%	70.8µM*	-18.1%	7.2%
Cc1ccc(NC(=O)CC2SC(=O)N(c3ccccc3)C2=O)cc1 (stereo not given)	8.3%	-20.5%	?	-6.1%	20µM*
Cc1nn2c(=O)cc(COC(=O)c3ccc(F)cc3)nc2s1	8.2%	-12.0%	14.9%[59 µM]	-6.5%	·
CC1CCC2(CC1)NC(=O)N(CC(=O)Nc1sc3c(c1C(N)=O)CCC3)C2=O (stereo not given)	7.0%	?	50.1µM*	50.1µM*	?
COC(=O)CCC(=O)NC(=S)Nc1c(C)cccc1C	34.1%	-10.1%	-11.9%[59 µM]	5.1%	17.2%
CSC(C(=O)c1cc2ccccc2o1)c1ccccc1 (stereo not given)	109.8%	35.2%	13.4%[2.33 µM]	45.7%	·
CCCCn1c(SCN2C(=O)c3ccccc3C2=O)nc2cc(S(N)(=O)=O)ccc21	27.3%	-19.8%	39.8µM*	7.9%	0.6%
COc1ccc(/C(O)=C2/C(=O)C(=O)N(CCCN(C)C)C2c2ccc(C)o2)cc1Cl (stereo not given)	·	·	44.7µM*	1.6%	89.1µM*
NCCc1nnc(SCC(=O)Nc2cccc(Cl)c2)o1	15.1%	-22.2%	50.1µM*	?	8.8%
COc1ccc([N+](=O)[O-])cc1NC(=O)CC(c1ccccc1)c1ccccc1	25.4%	-11.5%	3.8%[59 µM]	5.8%	2.7%
C(=N\N1CCN(Cc2ccccc2)CC1)/c1cccnc1	16.7%	-13.7%	?	-24.8%	6.2%
CN1C(=O)/C(=C\c2ccc(N(C)C)cc2)OC1=S	12.7%	25.1µM*	77.2%	10.8%	14.9%
O=C(Nc1ccc2nc(SCc3ccccc3)sc2c1)c1cccc(F)c1	52.8%	5.3%	2.8%[59 µM]	-7.4%	·
C=CCSc1nc(-c2ccccc2)c2cc(Cl)ccc2n1	301.5%	200.7%	41.5%[59 µM]	195.2%	-9.8%
Cc1ccc(C(=O)NCC(=O)Nc2ccc3c(c2)CCC3)cc1C	5.2%	-6.6%	0.8%	7.8%	·
CCOc1ccc(NC(=O)/C(C#N)=C/c2ccc(N3CCCC3)c(C)c2)cc1	17.3%	-8.9%	1.6%[59 µM]	1.5%	-8.1%
COc1ccc(CN2CCNC(=O)C2CC(=O)NC2CCCC2)c(OC)c1 (stereo not given)	15.3%[57 µM]	-5.6%	-21.0%	-15.8%	5.3%
CC1CCN=C(N)S1 (stereo not given)	20.7%	-18.0%	3.16µM*	·	·
CCOC1(OCC)N=C(N)C2(C#N)C(c3cccc(C)c3)C12C#N (stereo not given)	57.0%	17.7%	39.8µM*	1.4%[57.1 µM]	9.5%
CC(=O)c1ccc(NC(=O)C[n+]2ccc(N(C)C)cc2)cc1	18.1%	-7.0%	12.8%	2.3%	18.6%
Cc1cccc(-n2ccnc2SCC(=O)N2CCCc3ccccc32)c1C	-26.9%	?	?	50.1µM*	12.4%

Source: PubChem BioAssay (National Center for Advancing Translational Sciences (NCATS))
